Results from PubChem BioAssay (NCATS).
Results filed as inconclusive are left out. Active and inactive are the calls of the source. Unless noted, calls come from the whole dose curve.

system: not listed separately; experiment: AP1 Signaling Pathway (AID 357; active = well fitted curve in either direction with a large enough effect, not every such curve was filed as active;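 note: ME-180 reporter cells stimulated with EGF at its EC50 level; % is set by controls: 0 for no effect and ±100 for the full control effect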); conditions: ME-180 (cervical carcinoma) AP-1-bla reporter, EGF-induced, beta-lactamase ratio, 5 h; at 7.69 µM (top of the series) unless noted
Outline: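 Beta-lactamase reporter under AP-1 response element, ME-180 background. Stimulus: EC50 EGF. Compound exposure 5 h, 37 °C. Detection: CCF4, 2.5 h RT, 460/530 nm. Values: AC50 from titration.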

Structure (SMILES) | activity change, negative = inhibition
CC(=O)N1CCC2(CC1)CN(Cc1ccccc1)C2 | 9.85% (inactive)
Cn1cccc1C(=O)N1CCC2(CCN(C(=O)Nc3cccc(F)c3)CC2)CC1 | -12.6% (inactive)
COCC(=O)N1CCC2(CC1)CCN(C(=O)Nc1ccc(OC)cc1)CC2 | -6.71% (inactive)
COC(=O)N1CCC[C@@]2(CCN(c3ccncc3)C2)C1 | -7.07% (inactive)
COC(=O)N1CCC2(CCN(C(=O)NC(C)C)CC2)CC1 | -1.37% (inactive)
O=C(Nc1cccc(F)c1)N1CCC2(CCNCC2)CC1 | -5.25% (inactive)
O=S(=O)(c1ccccc1)N1CCC2(CCN(C(c3ccccc3)c3ccccc3)CC2)CC1 | -13.4% (inactive)
CC(C)NC(=O)N1CC[C@@]2(CCCN(C(=O)c3cccn3C)C2)C1 | 12.3% (inactive)
CS(=O)(=O)N1CCC2(CCN(c3ccccc3)CC2)CC1 | 0.201% (inactive)
CC(C)NC(=O)N1CC[C@@]2(CCCN(C(=O)Oc3ccccc3)C2)C1 | 6.59% (inactive)
COc1ccc(NC(=O)N2CC[C@@]3(CCCNC3)C2)cc1 | -15.6% (inactive)
O=C(c1ccncc1)N1CCC2(CC1)CN(c1ncccn1)C2 | 7.49% (inactive)
COc1ccc(NC(=O)N2CC3(CCN(C(=O)c4cccn4C)CC3)C2)cc1 | -10.5% (inactive)
COC(=O)N1CCC2(CC1)CN(C(=O)Nc1ccccc1)C2 | -8.08% (inactive)
COc1ccccc1CN1CC[C@@]2(CCCN(C(=O)c3c(C)noc3C)C2)C1 | -0.263% (inactive)
CC(=O)N1CCC[C@@]2(CCN(Cc3ccccc3)C2)C1 | -2.69% (inactive)
O=C(c1csnn1)N1CCC2(CCCN(Cc3cc(C(F)(F)F)cc(C(F)(F)F)c3)C2)CC1 | 10.6% (inactive)
CS(=O)(=O)N1CCC2(CC1)CN(C(=O)Nc1ccccc1)C2 | -5.74% (inactive)
O=C(Nc1cccc(F)c1)N1CCC2(CC1)CCN(C(=O)c1csnn1)CC2 | -8.39% (inactive)
COCC(=O)N1CCC2(CCCN(C(=O)Nc3cccc(F)c3)C2)CC1 | -4.55% (inactive)

Structure (SMILES) | activity change, negative = inhibition
COc1ccc(NC(=O)N2CCC3(CC2)CCN(C(=O)c2cnccn2)CC3)cc1 | -11.1% (inactive)
O=C(Nc1ccccc1)N1CCC2(CC1)CCN(C(=O)c1csnn1)CC2 | -1.74% (inactive)
COC(=O)N1CCC[C@@]2(CCN(C(=O)Nc3ccccc3)C2)C1 | -3.51% (inactive)
COc1ccc(C(=O)N2CCC3(CCCN(Cc4ccncc4)C3)CC2)cc1 | -3.23% (inactive)
O=C(c1cc(C(F)(F)F)cc(C(F)(F)F)c1)N1CCC[C@@]2(CCN(Cc3ccncc3)C2)C1 | -6.9% (inactive)
COc1ccc(NC(=O)N2CC3(CCN(C(=O)c4c(C)noc4C)CC3)C2)cc1 | 4.05% (inactive)
O=C(Nc1ccccc1)N1CCC2(CC1)CCN(C(=O)c1cnccn1)CC2 | -8.59% (inactive)
COC(=O)N1CCC2(CC1)CN(c1cccc(-c3ccccc3)c1)C2 | -12.5% (inactive)
COCC(=O)N1CCC[C@@]2(CCN(c3ncccn3)C2)C1 | -8.65% (inactive)
O=C(Nc1cccc(F)c1)N1CC2(CCN(C(=O)c3csnn3)CC2)C1 | -24.7% (inactive)
COCC(=O)N1CCC2(CC1)CN(C(=O)Nc1cccc(C#N)c1)C2 | 12.3% (inactive)
CC(C)NC(=O)N1CCC2(CC1)CCN(S(C)(=O)=O)CC2 | -12.4% (inactive)
O=C(c1csnn1)N1CCC2(CC1)CN(c1ccncc1)C2 | -12.4% (inactive)
COCC(=O)N1CCC2(CC1)CCN(C(=O)Nc1cccc(F)c1)CC2 | 5.9% (inactive)
O=C(c1cnccn1)N1CCC2(CCN(Cc3nccs3)CC2)CC1 | 2.79% (inactive)
CC(=O)N1CCC2(CC1)CN(c1ccncc1)C2 | -4.3% (inactive)
CS(=O)(=O)N1CCC2(CCN(C(=O)Nc3cccc(F)c3)CC2)CC1 | -2.81% (inactive)
O=C(Nc1ccccc1)N1CC[C@@]2(CCCN(C(=O)c3ccco3)C2)C1 | -6.95% (inactive)
CS(=O)(=O)N1CCC[C@@]2(CCN(C(=O)Nc3ccccc3)C2)C1 | -1.88% (inactive)
Cc1noc(C)c1C(=O)N1CCC[C@@]2(CCN(C(=O)NC(C)C)C2)C1 | -0.0457% (inactive)

biological target: Cytochrome P450 1A2 (Homo sapiens) (UniProt P05177); experiment: p450-cyp1a2 (AID 410); conditions: recombinant CYP1A2, luciferin-ME demethylation, luminescence; series mostly up to 57 µM; note: potency is the fitted concentration of half-maximal effect;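 for activity change, negative = inhibition: -100% = full effect of reference inhibitor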
Sequence (P05177 whole entry, looked up): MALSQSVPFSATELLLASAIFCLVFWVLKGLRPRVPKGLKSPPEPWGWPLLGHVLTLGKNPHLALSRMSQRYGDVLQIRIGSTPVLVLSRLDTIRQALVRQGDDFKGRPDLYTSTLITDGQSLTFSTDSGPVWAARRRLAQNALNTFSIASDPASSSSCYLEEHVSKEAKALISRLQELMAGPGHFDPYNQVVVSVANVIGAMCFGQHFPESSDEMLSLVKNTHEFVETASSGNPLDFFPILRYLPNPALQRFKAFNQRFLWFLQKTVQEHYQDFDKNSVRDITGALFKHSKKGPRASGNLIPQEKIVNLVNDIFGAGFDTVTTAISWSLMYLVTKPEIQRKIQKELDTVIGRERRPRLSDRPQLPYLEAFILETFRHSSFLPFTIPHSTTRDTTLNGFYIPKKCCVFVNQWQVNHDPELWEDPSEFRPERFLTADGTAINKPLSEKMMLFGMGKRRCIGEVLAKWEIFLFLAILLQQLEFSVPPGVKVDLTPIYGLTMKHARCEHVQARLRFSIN
Outline: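 Luminescent demethylation readout: Luciferin-ME (100uM, equal to Km) turned over by 20nM CYP1A2 for 60 min at room temperature after NADPH regeneration addition, following 10 min compound preincubation. Normalization used 57 uM furafylline as full inhibition.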

Structure (SMILES) | Potency
CC(=O)N1CCC2(CC1)CN(Cc1ccccc1)C2 | inactive
Cn1cccc1C(=O)N1CCC2(CCN(C(=O)Nc3cccc(F)c3)CC2)CC1 | inactive
COCC(=O)N1CCC2(CC1)CCN(C(=O)Nc1ccc(OC)cc1)CC2 | inactive
COC(=O)N1CCC[C@@]2(CCN(c3ccncc3)C2)C1 | inactive
COC(=O)N1CCC2(CCN(C(=O)NC(C)C)CC2)CC1 | 20 µM (active)
O=C(Nc1cccc(F)c1)N1CCC2(CCNCC2)CC1 | inactive
O=S(=O)(c1ccccc1)N1CCC2(CCN(C(c3ccccc3)c3ccccc3)CC2)CC1 | inactive
CC(C)NC(=O)N1CC[C@@]2(CCCN(C(=O)c3cccn3C)C2)C1 | inactive
CS(=O)(=O)N1CCC2(CCN(c3ccccc3)CC2)CC1 | inactive
CC(C)NC(=O)N1CC[C@@]2(CCCN(C(=O)Oc3ccccc3)C2)C1 | inactive
COc1ccc(NC(=O)N2CC[C@@]3(CCCNC3)C2)cc1 | inactive
O=C(c1ccncc1)N1CCC2(CC1)CN(c1ncccn1)C2 | 6.31 µM (active)
COc1ccc(NC(=O)N2CC3(CCN(C(=O)c4cccn4C)CC3)C2)cc1 | inactive
COC(=O)N1CCC2(CC1)CN(C(=O)Nc1ccccc1)C2 | inactive
COc1ccccc1CN1CC[C@@]2(CCCN(C(=O)c3c(C)noc3C)C2)C1 | inactive
CC(=O)N1CCC[C@@]2(CCN(Cc3ccccc3)C2)C1 | inactive
O=C(c1csnn1)N1CCC2(CCCN(Cc3cc(C(F)(F)F)cc(C(F)(F)F)c3)C2)CC1 | 12.6 µM (active)
CS(=O)(=O)N1CCC2(CC1)CN(C(=O)Nc1ccccc1)C2 | inactive
O=C(Nc1cccc(F)c1)N1CCC2(CC1)CCN(C(=O)c1csnn1)CC2 | inactive
COCC(=O)N1CCC2(CCCN(C(=O)Nc3cccc(F)c3)C2)CC1 | inactive

Structure (SMILES) | Potency
COc1ccc(NC(=O)N2CCC3(CC2)CCN(C(=O)c2cnccn2)CC3)cc1 | 10 µM (active)
O=C(Nc1ccccc1)N1CCC2(CC1)CCN(C(=O)c1csnn1)CC2 | inactive
COC(=O)N1CCC[C@@]2(CCN(C(=O)Nc3ccccc3)C2)C1 | 12.6 µM (active)
COc1ccc(C(=O)N2CCC3(CCCN(Cc4ccncc4)C3)CC2)cc1 | inactive
O=C(c1cc(C(F)(F)F)cc(C(F)(F)F)c1)N1CCC[C@@]2(CCN(Cc3ccncc3)C2)C1 | 12.6 µM (active)
COc1ccc(NC(=O)N2CC3(CCN(C(=O)c4c(C)noc4C)CC3)C2)cc1 | inactive
O=C(Nc1ccccc1)N1CCC2(CC1)CCN(C(=O)c1cnccn1)CC2 | inactive
COC(=O)N1CCC2(CC1)CN(c1cccc(-c3ccccc3)c1)C2 | inactive
COCC(=O)N1CCC[C@@]2(CCN(c3ncccn3)C2)C1 | inactive
O=C(Nc1cccc(F)c1)N1CC2(CCN(C(=O)c3csnn3)CC2)C1 | inactive
COCC(=O)N1CCC2(CC1)CN(C(=O)Nc1cccc(C#N)c1)C2 | inactive
CC(C)NC(=O)N1CCC2(CC1)CCN(S(C)(=O)=O)CC2 | inactive
O=C(c1csnn1)N1CCC2(CC1)CN(c1ccncc1)C2 | inactive
COCC(=O)N1CCC2(CC1)CCN(C(=O)Nc1cccc(F)c1)CC2 | inactive
O=C(c1cnccn1)N1CCC2(CCN(Cc3nccs3)CC2)CC1 | inactive
CC(=O)N1CCC2(CC1)CN(c1ccncc1)C2 | inactive
CS(=O)(=O)N1CCC2(CCN(C(=O)Nc3cccc(F)c3)CC2)CC1 | inactive
O=C(Nc1ccccc1)N1CC[C@@]2(CCCN(C(=O)c3ccco3)C2)C1 | 10 µM (active)
CS(=O)(=O)N1CCC[C@@]2(CCN(C(=O)Nc3ccccc3)C2)C1 | inactive
Cc1noc(C)c1C(=O)N1CCC[C@@]2(CCN(C(=O)NC(C)C)C2)C1 | inactive
